From PubChem BioAssay (NCATS) come the findings set out here.

Records with an inconclusive call do not appear. Activity calls are given as the source filed them. Unless noted, calls follow the shape of the full dose curve.

Assay [1] is described as follows: qHTS for Inhibitors of the Functional Ribonucleoprotein Complex (vRNP) of Lymphocytic Choriomeningitis Arenaviruses (LCMV): Viability assay - alamar blue signal for LCMV Primary Screen (AID 1347085; calls by dose curve; tested in HEK293 reporter line; also: nearly all actives have a fitted effect of over 80% in size). In general terms: Quantitative high-throughput screening tests each substance at several concentrations.
Assay [2] deals with Nucleoprotein (Lymphocytic choriomeningitis virus (strain Armstrong)) (UniProt P09992). Nature of the assay: qHTS for Inhibitors of the Functional Ribonucleoprotein Complex (vRNP) of Lymphocytic Choriomeningitis Arenaviruses (LCMV): LCMV Primary Screen - GLuc reporter signal (AID 1347086). Also: nearly all actives have a fitted effect of over 70% in size.
Nucleoprotein (Lymphocytic choriomeningitis virus (strain Armstrong)), sequence (P09992 whole entry, looked up): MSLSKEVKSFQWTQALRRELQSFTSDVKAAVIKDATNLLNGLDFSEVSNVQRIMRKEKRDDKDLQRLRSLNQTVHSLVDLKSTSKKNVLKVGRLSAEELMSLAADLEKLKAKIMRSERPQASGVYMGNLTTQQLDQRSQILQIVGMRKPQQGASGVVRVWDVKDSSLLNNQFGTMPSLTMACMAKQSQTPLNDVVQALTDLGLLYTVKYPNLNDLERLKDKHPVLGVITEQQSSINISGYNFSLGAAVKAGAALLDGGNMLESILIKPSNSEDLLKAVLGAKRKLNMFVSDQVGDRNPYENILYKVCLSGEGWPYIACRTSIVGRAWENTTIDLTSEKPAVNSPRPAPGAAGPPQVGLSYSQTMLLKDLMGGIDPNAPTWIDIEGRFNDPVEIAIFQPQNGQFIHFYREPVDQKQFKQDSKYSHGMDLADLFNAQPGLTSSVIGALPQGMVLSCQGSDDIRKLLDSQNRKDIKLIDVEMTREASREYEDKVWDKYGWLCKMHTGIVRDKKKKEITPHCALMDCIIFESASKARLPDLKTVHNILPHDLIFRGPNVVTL
Potency is read from the fitted curve at half-maximal effect.

`Cc1ccc(C(=O)Nc2ccc(CN3CCN(C)CC3)c(C(F)(F)F)c2)cc1C#Cc1cnc2cccnn12`: the Potency in assay [1] is 3.43 µM (active).
On the same count and under the same terms, as for `COc1cc2nccc(Oc3ccc(NC(=O)Nc4cc(C)on4)c(Cl)c3)c2cc1OC`, the figure is 17.2 µM (active); as for `O=C(C1CC1)N1CC[C@@H](Cn2c(-c3ccc(-c4ccc5occc5c4)cc3)nc3cnccc32)C1`, 10.9 µM (active); as for `CN(C)C(=O)c1ccc(S(=O)(=O)c2ccc(NC(=O)[C@@](C)(O)C(F)(F)F)c(Cl)c2)cc1`, “inactive”.
Turning to `COc1cc(=C2C=c3ccccc3=N2)[nH]c1=Cc1[nH]c(C)cc1C`, the Potency in assay [1] is 21.7 µM (active).
In the case of `COc1cc2c(Oc3ccc(NC(=O)C4(C(=O)Nc5ccc(F)cc5)CC4)cc3F)ccnc2cc1OCCCN1CCOCC1`, the Potency in assay [1] is 21.7 µM (active).
For the molecule `COc1ccc2c(c1)CC[C@@H](CN(C)CC(=O)O)[C@H]2c1ccccc1`, the Potency in assay [1] is 4.85 µM (active).
In the case of `C1=CCOCc2cc(ccc2OCCN2CCCC2)Nc2nccc(n2)-c2cccc(c2)OCC1`, the Potency in assay [1] was 24.3 µM (active).
Regarding `Cc1ccnc(NS(=O)(=O)c2ccc(NC(=O)Nc3ccc(S(=O)(=O)Nc4nccc(C)n4)cc3)cc2)n1`, the Potency in assay [1] was 0.685 µM (active).
On the same count and under the same terms, for `CN(c1ncccc1CNc1nc(Nc2ccc3c(c2)CC(=O)N3)ncc1C(F)(F)F)S(C)(=O)=O` the value was 34.3 µM (active); for `COc1ccc(-c2ccc3c(N4CCOCC4)nc(N4C[C@@H](C)O[C@@H](C)C4)nc3n2)cc1CO`, 1.09 µM (active); for `COCC(=O)NCC=Cc1ccc2ncnc(Nc3ccc(Oc4ccc(C)nc4)c(C)c3)c2c1`, “inactive”.
Consider `CC(C)[C@H](C(=O)Nc1ccc(C(=O)NO)cc1)c1ccccc1`, for which, in assay [1], the Potency was 6.85 µM (active).
The same measure, in the same setting: as for `CNC(=O)c1cc(Oc2ccc(NC(=O)Nc3cc(C(C)(C)C)nn3-c3ccc4ncccc4c3)c(F)c2)ccn1`, the figure is 24.3 µM (active).
For the molecule `Cc1[nH]c2ccccc2c1CCNCc1ccc(C=CC(=O)NO)cc1`, the Potency in assay [1] was 0.863 µM (active).
For `CC=C1NC(=O)[C@H]2CSSCCC=C[C@H](CC(=O)N[C@H](C(C)C)C(=O)N2)OC(=O)[C@H](C(C)C)NC1=O`, the Potency in assay [1] was 0.0968 µM (active).
Turning to `CC[C@@H]1C(=O)N(C)c2cnc(Nc3ccc(C(=O)NC4CCC(N5CCN(CC6CC6)CC5)CC4)cc3OC)nc2N1C(C)C` (some centres not stated), the Potency in assay [1] is 0.0968 µM (active).
Turning to `Cc1ccc(C(N)=O)cc1Nc1nccc(-c2cn(C(C)C)c3cnccc23)n1`, the Potency in assay [1] is 21.7 µM (active).
On to `Cc1cc(Nc2cc(N3CCN(C)CC3)nc(C=Cc3ccccc3)n2)n[nH]1`, for which the Potency in assay [1] is 31.4 µM (active).
`CCc1cncnc1N1CCN(Cc2nc3ccc(C(F)(F)F)cc3[nH]2)CC1`: the Potency result in assay [1] was “inactive”.
Turning to `CCn1c(-c2nonc2N)nc2c(C#CC(C)(C)O)ncc(OC[C@H]3CCCNC3)c21`, the Potency in assay [1] is 0.153 µM (active).
On the same count and under the same terms, as for `CN(C)CCCNC(=O)c1ccc(-c2cc(O)c3ncccc3c2)cc1`, the figure is 19.3 µM (active); as for `O=C(Nc1ccc(F)c(C(F)(F)F)c1)Nc1nnc(-c2ccncc2)s1`, 13.7 µM (active).
In the case of `CC(C)c1ccc(Cn2ccc3c4c(N)nc(NC5CC5)nc4ccc32)cc1`, in assay [1], the Potency is 7.69 µM (active).
In the case of `NC(=O)c1ccc(N(C(N)=O)c2c(F)cccc2F)nc1-c1ccc(F)cc1F`, the Potency in assay [1] was 17.2 µM (active).
For the molecule `CCN(CC)CCOc1ccc(Nc2ncc3cc(-c4c(Cl)cccc4Cl)c(=O)n(C)c3n2)cc1`, in assay [1], the Potency is 0.172 µM (active).
The same measure, in the same setting: for `CC1(O)CC(c2nc(-c3ccc4ccc(-c5ccccc5)nc4c3)c3c(N)nccn23)C1` (configuration not stated) the value was 3.85 µM (active); for `Cc1cccc(C=NNc2cc(N3CCOCC3)nc(OCCc3ccccn3)n2)c1`, 1.37 µM (active).
In the case of `O=C(Nc1cc(C(F)(F)F)cc(C(F)(F)F)c1)c1cc(Cl)ccc1O`, in assay [1], the Potency was 2.43 µM (active).
Still for that read-out and setting: for `COc1cc(OC2CCN(C)CC2)ccc1Nc1ncc2c(n1)n(C1CCCC1)c(=O)n2C` the value was 17.2 µM (active); for `C[C@@]12O[C@@H](C[C@]1(O)CO)n1c3ccccc3c3c4c(c5c6ccccc6n2c5c31)CNC4=O`, 21.7 µM (active).
As to `COc1cc2c(cc1OC)CC(=O)N(CCCN(C)C[C@H]1Cc3cc(OC)c(OC)cc31)CC2`, in assay [1], the Potency entry was “inactive”.
As to `CC(=O)OCCN1C(=O)c2c(C)nc3ccc(S(=O)(=O)N4CCOCC4)cc3c2C1=O`, the Potency result in assay [1] is “inactive”.
On to `CCc1cc(-c2n[nH]c(C)c2-c2ccc3c(c2)OCCO3)c(O)cc1O`, for which the Potency in assay [1] was 6.85 µM (active).
Take `O=C(O)c1ccc(O)c2ncc(N3CCOCC3)cc12`: in assay [1], the Potency is 48.5 µM (active).
`CCCCc1nc2cc(C=CC(=O)NO)ccc2n1CCN(CC)CC`: the Potency in assay [1] is 7.69 µM (active).
As for `Cc1cc(Nc2cc(N3CCN(C)CC3)nc(Sc3ccc(NC(=O)C4CC4)cc3)n2)n[nH]1`, in assay [1], the Potency was 38.5 µM (active).
For `C[C@]1(CO)CN(c2cc(C(=O)Nc3ccc4c(c3)-c3c(c(C(N)=O)nn3-c3ccc(F)cc3)CC4)c(Cl)cn2)C[C@@]1(C)CO`, in assay [1], the Potency was 1.37 µM (active).
For `Nc1nc2ccc([N+](=O)[O-])cc2s1`, the Potency result in assay [1] was “inactive”.
Turning to `S=C(NCc1ccc2c(c1)OCO2)N1CCN(c2ncnc3c2oc2ccccc23)CC1`, the Potency entry in assay [1] and in assay [2] was “inactive” each time.
`COc1ccccc1N1CCN(CC(O)COc2cc(OC)c(OC)c(OC)c2)CC1` (configuration not stated): the Potency entry in assay [1] and in assay [2] was “inactive” throughout.
As for `CCN(CC)CCCCNc1nc2cc(Cl)c(Cl)cc2nc1-c1ccc(-c2cccs2)s1`, the Potency entry in assay [1] and in assay [2] was “inactive” in each case.
`C=C1C(=CC=C2CCC[C@]3(C)[C@@H]([C@H](C)C=C[C@H](C)C(C)C)CC[C@@H]23)C[C@@H](O)C[C@@H]1O`: the Potency in assay [1] is 13.7 µM (active). Moreover, in assay [2], the Potency entry was “inactive”.
In the case of `Cc1nc2cnc3ccc(C#Cc4cccnc4)cc3c2n1-c1ccc(C(C)(C)C#N)cc1`, the Potency in assay [1] and in assay [2] was 0.109 µM (active) in each case.
Turning to `CNCCc1c[nH]c2ccc(O)cc12`, the Potency result in assay [1] and in assay [2] was “inactive” each time.
`C[C@@H](O[C@H]1OCCN(Cc2n[nH]c(=O)[nH]2)[C@@H]1c1ccc(F)cc1)c1cc(C(F)(F)F)cc(C(F)(F)F)c1`: the Potency entry in assay [1] and in assay [2] was “inactive” throughout.
On to `CCc1cc(Nc2nccc(-c3c(-c4ccc(OC)c(C(=O)Nc5c(F)cccc5F)c4)nc4ccccn34)n2)c(OC)cc1N1CCC(N2CCN(S(C)(=O)=O)CC2)CC1`, for which, in assay [1], the Potency is 21.7 µM (active).
For `C[N+]1(C)C2CC(OC(=O)[C@H](CO)c3ccccc3)CC1C1OC12` (some centres not stated), the Potency entry in assay [1] and in assay [2] was “inactive” in each case.
Take `CS(=O)(=O)c1ccc(C(=O)Nc2ccc(Cl)c(-c3ccccn3)c2)c(Cl)c1`: the Potency result in assay [1] and in assay [2] was “inactive” each time.
Regarding `CC(=O)Oc1ccccc1C(=O)O`, the Potency result in assay [1] and in assay [2] was “inactive” each time.
Consider `CC(C)OC(=O)c1cc(C(=O)OC(C)C)cc([N+](=O)[O-])c1`, for which the Potency result in assay [1] and in assay [2] was “inactive” each time.
Consider `COc1cccc2cc(-c3nc(C4CCC(C(=O)O)CC4)n4ncnc(N)c34)[nH]c12` (configuration not stated), for which the Potency was 1.72 µM (active) in assay [1] and 3.06 µM (active) in assay [2].
Regarding `CN1[C@@H]2CC[C@H]1CC(OC(=O)C(O)c1ccccc1)C2` (some centres not stated), the Potency result in assay [1] and in assay [2] was “inactive” in each case.
As for `O=C(Nc1cc(Cl)cc2c1[nH]c1cnccc12)c1cccnc1`, the Potency in assay [1] was 24.3 µM (active).
Turning to `Clc1ccc(-c2nc3sccn3c2C=NOCc2ccc(Cl)c(Cl)c2)cc1`, the Potency entry in assay [1] and in assay [2] was “inactive” in each case.
Turning to `Nc1ccc([N+](=O)[O-])cc1O`, the Potency result in assay [1] and in assay [2] was “inactive” throughout.
As to `NCCO`, the Potency result in assay [1] and in assay [2] was “inactive” in each case.
On to `CCOc1cc(C=C2C(=O)N(c3ccccc3)N=C2C)cc(Cl)c1OCC(=O)OC`, for which, in assay [1], the Potency was 7.69 µM (active).
Consider `CC(=O)N[C@@H](CCC(N)=O)C(=O)O`, for which the Potency result in assay [1] and in assay [2] was “inactive” throughout.
Consider `OCCn1cc(-c2ccc3c(c2)CCC3=NO)c(-c2ccncc2)n1`, for which the Potency in assay [1] was 1.72 µM (active); in assay [2], 7.69 µM (active).
On to `CCN(CC)CCc1nc(-c2ccccc2)no1`, for which the Potency entry in assay [1] and in assay [2] was “inactive” throughout.
With `CCCCCCCc1ccc(CCc2cccc(O)c2C(=O)O)cc1`, the Potency entry in assay [1] and in assay [2] was “inactive” throughout.
As for `NC(=NCCC[C@H](N)C(=O)O)N[N+](=O)[O-]`, the Potency entry in assay [1] and in assay [2] was “inactive” throughout.
`[O-][n+]1cccc(/C(Cl)=N/OC[C@@H](O)CN2CCCCC2)c1`: the Potency result in assay [1] and in assay [2] was “inactive” each time.
Turning to `CC(C)(C)c1cnc(CSc2cnc(NC(=O)C3CCNCC3)s2)o1`, the Potency in assay [1] is 0.968 µM (active).
For the molecule `Nc1ccc(S(=O)(=O)Nc2ccccc2)cc1`, the Potency entry in assay [1] and in assay [2] was “inactive” each time.
For the molecule `C[C@@H](N)C(=O)O`, the Potency entry in assay [1] and in assay [2] was “inactive” throughout.
Turning to `CNCCc1ccc(O)c(O)c1`, the Potency entry in assay [1] and in assay [2] was “inactive” each time.
Turning to `CC(NCc1ccc2c(c1)nc(NC(=O)c1ccc(-c3cn[nH]c3)s1)n2CC(C)(C)O)C(C)(C)C` (configuration not stated), in assay [1], the Potency is 1.72 µM (active).
For the molecule `Cc1ccc(F)c(NC(=O)Nc2ccc(-c3cccc4[nH]nc(N)c34)cc2)c1`, the Potency entry in assay [1] and in assay [2] was “inactive” each time.
As to `CCCS(=O)(=O)Nc1ccc(F)c(C(=O)c2c[nH]c3ncc(Cl)cc23)c1F`, in assay [1], the Potency was 2.73 µM (active).
